Compounds with a hit are over-represented: about 1.5% of the library has one in this group of screens.
GALK inhibitor = blocks human galactokinase activity; Purified GALK, Kinase-Glo residual ATP luminescence; P51570; 270,000 tested, 0.007% active; Potency, µM (top dose mostly 57.5 µM), for the others: at the top dose activity change, negative = inhibition, most hits filed as inhibitors; also: potency is read from the fitted curve at half-maximal effect
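Quantitative HTS: GALK 5 nM, ATP 35 uM, galactose 100 uM, 1 h room temperature, then luciferase-based ATP detection.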
PI4K2A inh = PI4K2A (human) kinase inhibition | purified PI4K2A, ADP-Glo luminescence, 1 h; active compounds read low | activity change, negative = inhibition, % at 76.9 µM | 420,000 tested, 0.13% active | Q9BTU6; in the data active = activity change below about -50%; inconclusive = mostly about -30% to -49%;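 also: -100% = wells without enzyme as full effect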
Target sequence (Q9BTU6 whole entry, looked up): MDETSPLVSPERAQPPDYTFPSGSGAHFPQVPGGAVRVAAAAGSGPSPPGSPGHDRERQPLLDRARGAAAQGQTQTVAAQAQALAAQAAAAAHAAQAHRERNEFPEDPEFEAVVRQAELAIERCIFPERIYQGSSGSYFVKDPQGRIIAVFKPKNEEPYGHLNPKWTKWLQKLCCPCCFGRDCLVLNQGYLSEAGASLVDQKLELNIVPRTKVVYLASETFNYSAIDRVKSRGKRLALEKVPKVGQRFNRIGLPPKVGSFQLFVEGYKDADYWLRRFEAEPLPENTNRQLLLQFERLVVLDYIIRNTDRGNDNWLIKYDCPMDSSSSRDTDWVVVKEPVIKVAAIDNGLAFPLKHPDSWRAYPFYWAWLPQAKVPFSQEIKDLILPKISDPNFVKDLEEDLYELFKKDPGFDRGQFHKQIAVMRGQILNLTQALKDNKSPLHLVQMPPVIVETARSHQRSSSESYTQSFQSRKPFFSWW
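Compounds are screened against recombinant PI4K2A using PI as substrate and ATP, the latter dispensed at 300 microM. Reactions run one hour at ambient temperature before ADP-Glo detection; full inhibition defined by wells lacking enzyme.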
FBPA coupling cs = coupling enzyme interference in Giardia aldolase counter-screen | coupling enzyme system counterscreen, AmpLite Red fluorescence | activity change, negative = inhibition, % at 58.2 µM, hits read low | 290,000 tested, 0.67% active; in the data active = activity change below about -30%
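Compounds tested against the coupling enzymes alone at 57.5 uM final; readout was AmpLite Red fluorescence (525/598 nm) after 20 min at RT.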
TrxR1 inh = rat TrxR1 inhibition; O89049; recombinant rTrxR1, NADPH fluorescence consumption, selenite substrate; Potency, µM (doses to about 114 µM), without a hit: top-dose activity change, negative = inhibition, usual class: inhibitors; 390,000 tested, 1% active; AID 588453; also: potency is read from the fitted curve at half-maximal effect; nearly all actives have a fitted effect of over 65% in size
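Rat TrxR1 (90 nM in the dispensed reagent) was pre-reduced with 400 uM NADPH for 5 min at room temperature, then incubated with compound for 15 min. After 400 uM selenite was added, NADPH fluorescence (Ex 340/Em 450 nm) was followed for 8 min.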
TrxR1 substrate = is turned over as a substrate by rat TrxR1; purified TrxR1 substrate turnover, NADPH consumption readout; AID 588456; 390,000 tested, 0.01% active; Potency, µM (series often up to 114 µM), inactives show top-dose activity change, negative = substrate turnover; O89049; also: potency is read from the fitted curve at half-maximal effect; nearly all actives have a fitted effect of over 50% in size
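Rat TrxR1, dispensed at 90 nM, was prereduced with 400 uM NADPH (final) for 5 min at ~22 deg C, then incubated with compound 15 min before 400 uM selenite. A first-read NADPH fluorescence drop versus no-compound background flagged substrates.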
Giardia kill = kills Giardia lamblia | 340,000 tested, 0.15% active | activity change, % at 7.66 µM, hits read low | Giardia lamblia trophozoite viability; in the data active = activity change below about -80%; inconclusive = between about -30% and that limit;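 also: parasites exposed to compound for two days anaerobically before the ATP read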
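Anaerobic 48 hrs incubation at 37 deg C of 100 trophozoites/well with test compounds; ATPLite 1-Step luminescence, 15-30 min RT, reports cellular ATP as viability.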
* hit, by the source's call; ? = inconclusive; . = not tested or not shown; [ ] = remark or other dose. Unless noted, calls follow the shape of the dose curve; as a rule, active = well fitted curve in the direction sought with a large enough effect; inconclusive = small, poorly fitted or top-dose-only effect, or another doubt; inactive = no such curve, though single readings can be large; an effect the other way counts as inactive or inconclusive. Unless noted, % is scaled to controls: 0 for no effect and ±100 for the full control effect.

SMILES | GALK inhibitor | PI4K2A inh | FBPA coupling cs | TrxR1 inh | TrxR1 substrate | Giardia kill
COC1=C(C(=O)c2ccccc2)C(=O)C2(CC=C(C)C)C[C@H](C(=O)OCC(F)(F)F)C(C)(C)[C@@]1(CC=C(C)C)C2=O (tested in a mixture with another compound) | . | . | 2 | . | . | .
COc1ccc2[nH]c(=O)c(CNc3ccccc3OC)cc2c1 | 0% | -2 | -34* | -23% | 13% | -10
CCCCc1nc2c(c3c1C[C@H](C)OC3)CN(C(=O)C1CC1)CC2 | . | . | 5 | . | . | .
COC1=C(c2ccccc2)C(=O)c2ccccc2C1=O | . | -23 | -33* | 38%[57.1 µM] | 2%[57.1 µM] | 37
CCOC(=O)c1sc(/N=C/c2c(O)ccc3ccccc23)cc1C | 1% | -1 | -34* | -16% | -15% | 4
O=C(Nc1ccc(Cl)cc1Cl)c1cccc(N2C(=O)C=CC2=O)c1 | -4% | 6 | . | 2µM* | 5% | 7
COc1cc2c(C#N)c(N3CCN(C)CC3)nc(N)c2c(N)n1 | -1% | . | -13 | . | . | .
Cc1cc(C)c2oc(-c3ccc(C)c(NC(=O)/C=C/c4ccco4)c3)nc2c1 | . | -3 | . | 3.2µM* | 13%[11.4 µM] | .
O=c1oc2ccccc2cc1-c1nc2c(s1)CCc1ccccc1-2 | 0% | -2 | -81* | -35% | -1% | 3
O=c1c(C(c2ccccc2)c2c(O)nc3n(c2=O)CCCS3)c(O)nc2n1CCCS2 | 2% | -4 | 11 | ? | 3% | -15
CCOC(=O)N1C(=O)[C@](CC)(c2ccccc2)N1C(=O)OCC | . | 1 | -3 | 3.2µM* | 1% | 2
Cc1cc(C)c(S(=O)(=O)NCC(c2ccco2)S(=O)(=O)c2ccccc2)c(C)c1 (centres undefined) | . | 4 | . | 4%[57.1 µM] | 6%[57.1 µM] | .
CCCCN(CC)CCNC(=O)Cn1cc2c(n1)-c1c(oc(C(=O)N3CCCC3)c1C)CC2 | 12% | 2 | -31* | 26% | 5% | 6
c1ccc(N2CCN(c3nc4cc5c(cc4s3)OCCO5)CC2)cc1 | 1% | -1 | 1 | -2% | -1% | 1
CC(=O)c1ccc(NC(=O)/C=C/c2ccc(C)o2)cc1 | . | -1 | . | 22µM* | -9% | .
CN(C)c1ccc(CC2C(=O)Nc3ccccc32)cc1 (centres undefined) | 7% | -2 | -39* | 4%[57.1 µM] | 2% | 7
O=C(CN1CCN(c2ccc(F)cc2)CC1)c1ccc2c(c1)OCO2 | -3% | 4 | 5 | 25µM* | 4% | -6
C/C(Cn1cnc([N+](=O)[O-])n1)=N\NC(=O)c1cccc(F)c1 | 2% | 2 | -5 | 4% | 4% | 6
Cc1cc(=O)c2c(o1)C(=O)c1occc1C2=O | . | ? | . | 32µM* | -11% | -4
Cc1ccc(S(=O)(=O)CCC(=O)c2ccc(F)cc2)cc1 | -7% | 24 | 0 | 1.6µM* | -3% | -4
CCC(=O)N[C@H]1C[C@@H]2O[C@@H](CO)CC[C@@H]2O[C@@H]1CCc1ccc(-c2cccc(OC)c2)cc1 | . | 1 | . | . | . | .
Cc1ccc(S(=O)(=O)c2ncccc2[N+](=O)[O-])cc1 | 1% | 0 | -1 | 2µM* | -1%[57.1 µM] | ?
CCOC(=O)c1cc(-c2ccccc2)nn1-c1ccccn1 | 0% | 9 | -34* | 12% | -2% | 3
O=C(Nc1nc2cc3c(cc2s1)OCCO3)c1cccs1 | -1% | -19 | -3 | 11% | 4% | -24
O=C1CSC(=S)N1/N=C/c1cccnc1 | 3% | -3 | 2 | ? | 1%[57.1 µM] | -6
SMILES | GALK inhibitor | PI4K2A inh | FBPA coupling cs | TrxR1 inh | TrxR1 substrate | Giardia kill
COc1cccc(/C=N/N2CCOCC2)c1O | 6% | 4 | 1 | 17% | 2% | -17
NC(=O)CCCn1c(C(=O)c2ccc(Cl)cc2)c2ccc([N+](=O)[O-])cc2[n+]1[O-] | . | -4 | . | -19% | -4% | -87*
O=C(N/N=C/c1ccc([N+](=O)[O-])o1)c1ccncc1 | 0% | -2 | -3 | -69% | -20% | 5
COC(=O)[C@]12C[C@H](CC(=O)N3CCCCC3)C(=O)N(Cc3ccco3)C1=C[C@H](C(C)(C)C)O[C@@H]2C | . | 1 | . | . | . | .
Cc1ccc2nc(N)[nH]c(=O)c2c1Sc1ccncc1 | . | 0 | . | . | . | .
Cc1ccc(CNC(=O)Cn2ccc3ccccc3c2=O)o1 | 1% | -6 | 1 | 40µM* | 0% | 8
Cc1ccc(S(=O)(=O)N2CCC(C(=O)C3C(=O)CC(C)(C)CC3=O)CC2)cc1 | 5% | -3 | -1 | -1%[57.1 µM] | -3%[57.1 µM] | 4
Cc1ccc(C)c(N=Cc2cc3c(cc2[N+](=O)[O-])OCO3)c1 | -2% | -11 | -40* | -43% | -9%[57.1 µM] | -1
CCCCCCCCCCCCCCCCCCNC(=O)OC1CCN(C(=O)OC[C@H](COC(=O)N(Cc2cccc[n+]2CC)C(=O)c2ccccc2OC)OC)CC1 | . | 1 | . | . | . | .
O=[N+]([O-])c1ccc(O/N=[N+](\[O-])N2CCCCC2)c([N+](=O)[O-])c1 | . | . | . | 22µM* | -11% | .
O=[N+]([O-])c1ccc(/C=C/c2ccnc3ccccc23)c([N+](=O)[O-])c1 | . | . | . | 5% | 3% | .
O=C(Nc1nnc(-c2ccco2)o1)c1ccc([N+](=O)[O-])s1 | 7% | -10 | 2 | ? | -1%[57.1 µM] | -81*
O=[N+]([O-])c1c(NCCCO)cc(SCc2ccco2)c2nonc12 | . | -6 | -7 | 14µM* | -14% | 7
CCOC(=O)N1CCN(C(=O)c2ccc3c(c2)N(Cc2ccccc2F)C(=O)c2ccccc2S3(=O)=O)CC1 | . | 0 | . | 27% | -1% | .
C=CCC(C)(NCc1ccccc1)C(=O)OCC (centres undefined) | . | . | -1 | . | . | .
CC1(C)O[C@@H]2[C@H](O1)[C@@H](CO)O[C@H]2n1cnc2c(N)ncnc21 | . | -52* | . | 21% | 7% | 8
COc1ccc(-n2c(SCC(=O)NCC3CCCO3)nnc2-c2ccncc2)cc1 (centres undefined) | . | 4 | . | . | . | .
CN(C)c1cc2c3ccccc3ccc2c2ccccc12 | . | . | . | 37% | 131% | .
Cc1cc(C)c2c(C)c(C(=O)N3CCC(c4nc5ccccc5s4)CC3)oc2c1 | . | 2 | . | 32% | 2% | .
N#C/C(=C/c1ccc(-c2ccc(S(N)(=O)=O)cc2)o1)c1nc2ccccc2s1 | 1% | -12 | -2 | 89µM* | -8% | -22
CSc1nc(-c2ccco2)nn1C(=O)c1ccco1 | -2% | 3 | -3 | ? | 3% | -10
O=c1[nH]c(=S)c2[nH]cnc2[nH]1 | . | . | . | -35% | -9% | -1
CCS(=O)(=O)N1N=C(c2ccc(C)cc2)CC1c1cc2ccc(OC)cc2nc1Cl (centres undefined) | . | -1 | . | 22% | 7% | .
